Nrf2 block = Nrf2 pathway inhibition; A549 ARE-Fluc reporter, luciferase luminescence, 18-24 h; Potency, µM (highest dose often 46 µM), inactives show at the top dose activity change, negative = inhibition, actives largely listed as inhibitors; 2.1% of 360,000 active; AID 504444; also: % is scaled to controls: 0 for no effect and ±100 for the full control effect; nearly all actives have a fitted effect of over 60% in size
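Reporter: ARE-Fluc in A549. Exposure: 18-24 h, 37 °C, 5% CO2, 5% FBS OPTI-MEM. Readouts: fluorescent cytotoxicity (CellTiter-Fluor), then luminescent Nrf2 signal after BugLite.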
TGFb SMAD3 inh = TGF-b pathway inhibition | HepG2 CAGA-GFP TGF-b/SMAD3 reporter, GFP fluorescence, 18 h; TGF-beta stimulated, 500 pg/mL final | Potency, µM (highest dose often 46.1 µM), for the others: at the top dose activity, negative = inhibition, usual class: inhibitors | 1.2% of 410,000 active; also: % is scaled to controls: 0 for no effect and ±100 for the full control effect; nearly all actives have a fitted effect of over 65% in size
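Inhibition of TGF-beta-driven CAGA-GFP reporter expression in HEPG2 cells is measured by cellular GFP fluorescence after 18 h stimulation with 500 pg/mL recombinant TGF-beta in 1% FBS medium at 37 degrees C.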
ATXN2 expr inh = ATXN2 expression inhibition; Potency, µM (top dose mostly 57 µM), without a hit: at the highest dose activity change, negative = inhibition, actives largely listed as inhibitors; HEK-293 ATXN2-luciferase reporter, luminescence, 24 h; 0.72% of 360,000 active; also: % is scaled to controls: 0 for no effect and ±100 for the full control effect; nearly all actives have a fitted effect of over 55% in size
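ATXN2-luciferase reporter cells (luciferase flanked by upstream and downstream ATXN2 gene portions) were treated 24 h at 37 °C with compounds at up to 57 uM. SteadyGlo luminescence gave expression; GF-AFC fluorescence gave viability.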
ATXN viability = cell viability loss in ATXN counter-screen. S2 cells (HEK-293 line with an ATXN2-luciferase reporter) viability, CellTiter-Fluor protease fluorescence, 24 h. Potency, µM (titrated, usually from 56.7 µM), hits mostly cytotoxic. 0.49% of 400,000 active. AID 651635; also: nearly all actives have a fitted effect of over 40% in size
HepG2 viability = kills HepG2 cells in TGF-b inhibitor counter-screen; Potency, µM (series often up to 46.1 µM), inactives show at the highest dose activity change, negative = cytotoxicity, usual class: cytotoxic; HepG2 CAGA-GFP viability, ATP luminescence, 18 h; 0.76% of 410,000 active; AID 588856
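HepG2 CAGA-GFP cells (1000/well, DMEM with 1% FBS) received compound, then TGF-beta at 500 pg/mL final, and were incubated 18 hours at 37 degrees C. Viability was read by CellTiter-Glo luminescence. Media-only wells were set as complete cell-killing and DMSO as no toxicity.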
A549 tox = counter-screen for Nrf2 inhibitors: cytotoxicity in A549 cells. A549 ARE-Fluc cells, CellTiter-Fluor viability, 18-24 h. Potency, µM (titrated, usually from 46 µM), for the others: at the top dose activity change, negative = cytotoxicity, hits mostly inhibitors. 0.16% of 390,000 active. AID 504648; also: % is scaled to controls: 0 for no effect and ±100 for the full control effect
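A549 ARE-Fluc cells in 5% FBS OPTI-MEM, 5000 cells/well, rested 2 h then exposed to compounds in concentration-response for 18-24 h at 37 °C. Viability by CellTiter-Fluor fluorescence (Ex 405/Em 525) after 30 min; luciferase luminescence (BugLite, 15 min, RT) read afterwards.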
The depositor's hits bear a star; i = inactive; ? = inconclusive; . = not tested or not shown; ! = repeats disagree; [ ] = another dose, or the depositor's remark. Shown are actives, neighbours in structure and some others; about 3.8% of the full set was active somewhere. Calls follow the shape of the dose curve; as a rule, active = well fitted curve in the direction sought with a large enough effect; inconclusive = small, poorly fitted or top-dose-only effect, or another doubt; inactive = no such curve, though single readings can be large; an effect the other way counts as inactive or inconclusive. Potency is read from the fitted curve at half-maximal effect.

SMILES | Nrf2 block | TGFb SMAD3 inh | ATXN2 expr inh | ATXN viability | HepG2 viability | A549 tox
O=S(=O)(c1ccc(F)cc1)N1CCN(CCOc2ccccc2)CC1 | -3% | 7% | -9% | i | 5% | -4%
O=C(CC1SC(=Nc2ccc(OC(F)F)cc2)N(CCC2=CCCCC2)C1=O)Nc1ccccc1F (stereo unspecified) | 21µM* | 0% | -10% | i | -7% | -17%
COc1ccc(COC[C@H](C)[C@H](O[Si](C)(C)C)[C@@H](C)[C@H]2OC(=O)[C@H]2C)cc1 | 0% | -12% | . | . | -11% | 2%
CCCn1c(=O)c(C(=O)NCC2CCCO2)c(O)c2ccccc21 (stereo unspecified) | -8% | 13% | 6% | i | -21% | -1%
Cc1ccc(C(=O)N/N=C/c2ccc([N+](=O)[O-])s2)cc1 | 16µM* | ? | 2.2µM* | i | -29% | ?
CC(C)C1Cc2c(sc3[nH]c(=S)n(Cc4ccccc4)c(=O)c23)CO1 (stereo unspecified) | 16µM* | 3% | ? | i | -49% | ?
Cc1ccc2[nH]cc(C(=O)CCl)c2c1 | ? | ? | ? | ? | -105% | -10%
CCOC(=O)c1sc(NC(=O)c2ccc(Cl)s2)cc1C | 5% | 0% | 26% | i | 4% | 0%
COc1ccc(C(=O)c2cc([N+](=O)[O-])ccc2N2CCN(C)CC2)cc1 | 10% | 2% | -23% | i | -12% | 15µM*
Cc1cc(=O)c2c(C)nn(-c3ccccc3)c2[nH]1 | . | -6% | 10% | i | 5.6µM* | -2%
CCNC(=O)CC1C(=O)N(c2ccc(F)cc2)C(=O)N1CCOC (stereo unspecified) | 8% | 8% | 7% | i | -7% | 3%
CC(OC(=O)c1ccc(S(C)(=O)=O)c([N+](=O)[O-])c1)C(=O)NC1C2CC3CC(C2)CC1C3 (stereo unspecified) | . | 3.2µM* | ? | 3.2µM* | -101% | .
CC(C)N(CCCNC(=O)Nc1ccc(C(C)(C)C)cc1)C[C@H]1O[C@@H](n2cc(Br)c3c(N)ncnc32)[C@H](O)[C@H]1O | . | . | 22µM* | . | . | .
Cc1ccc(S(=O)(=O)Nc2ccc3nc(C)sc3c2)c(C)c1 | ? | -13% | -35% | i | -6% | -12%
Oc1ccc(-c2ccc(-c3cc(Nc4cccc(CNC5CC5)c4)n[nH]3)cc2)c(O)c1 | . | . | 2.4µM* | . | . | .
CCCCC(CC)C(=O)Oc1ccc(O)c(C(C)(C)C)c1 (stereo unspecified) | -25% | 14µM* | -34% | ? | -95% | 0%
CCN1C(=O)c2ccccc2S(=O)c2ccc(C(=O)N3CCN(c4ccc(F)cc4)CC3)cc21 (stereo unspecified) | ? | -1% | 0% | i | -16% | -12%
Cc1ccc(-n2nc3c(=O)n(C(C)C(=O)NCCC4=CCCCC4)nc(C)c3c2C)cc1 (stereo unspecified) | 21µM* | ? | . | i | -45% | -16%
Cc1ccc(CNC(=O)C(=O)NCC2OCCN2S(=O)(=O)c2ccc(Br)cc2)cc1 (stereo unspecified) | 16µM* | -13% | -12% | i | -4% | -4%
COCCNC(=O)c1cnn2c(C(F)F)cc(-c3ccc(C)cc3)nc12 | 0% | -6% | . | i | 4% | 0%

High-throughput results as filed in PubChem BioAssay.
